# Assay outcomes (PubChem)
# NPR1 antag – antagonists of human natriuretic peptide receptor Npr1. P16066. HEK293 hNpr1 GloSensor cGMP, ANP-stimulated luminescence. Potency, µM (doses to about 46.3 µM), without a hit: top-dose activity change, negative = inhibition, usual class: inhibitors. 76,000 tested, 1.6% active; calls by dose curve; further: nearly all actives have a fitted effect of over 60% in size
#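 Compound pre-incubated 30 min at room temperature on GloSensor-loaded HEK293 cells stably carrying hNpr1 and the pGS-40F cGMP biosensor. Stimulation uses hNppA at 0.1 nM final; luminescence is taken at baseline and 20 min post-agonist.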
# GPT2 inhibitor – inhibitors of human GPT2 alanine aminotransferase. 100,000 tested, 0.25% active. Recombinant GPT2, coupled pyruvate oxidase/HRP Amplex Red fluorescence. Potency, µM (series often up to 57.7 µM), for the others: top-dose activity change, negative = inhibition, actives largely listed as inhibitors. Q8TD30; further: nearly all actives have a fitted effect of over 60% in size
#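 Fluorescence read-out: pyruvate from GPT2 turnover coupled to pyruvate oxidase, HRP and Amplex Red (0.2mM ThPP, 0.2U/mL PO and HRP, 50uM Amplex final). Substrates 250uM a-KG, 2mM L-alanine; enzyme 10ng/uL; 30 min RT.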
# 3T3 cytotox – cytotoxic compounds in NIH 3T3 cells | 94,000 tested, 4.3% active | AID 1345082 | NIH 3T3 viability, CellTiter-Glo ATP luminescence, 48-72 h | Potency, µM (titrated, usually from 96.7 µM), for the others: at the top dose activity change, negative = cytotoxicity, most hits filed as inhibitors; further: nearly all actives have a fitted effect of over 55% in size
#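 NIH 3T3 cells at 400 cells/well received 23 nL of compound by pintool and were incubated 48 or 72 h at 37 °C. Viability was read as ATP-coupled CellTiter-Glo luminescence.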
# HEK cytotox – kills HEK 293 cells; HEK 293 viability, ATP luminescence (CellTiter-Glo), 48-72 h; Potency, µM (top dose mostly 115 µM), without a hit: at the highest dose activity change, negative = cytotoxicity, actives largely listed as inhibitors; 94,000 tested, 6.6% active; further: nearly all actives have a fitted effect of over 60% in size
#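 HEK 293 cells at 250 cells/well were exposed to compounds by pintool transfer for 48 or 72 hr at 37 degree Celsius, 5% CO2. Viability was read as ATP-coupled luminescence with CellTiter-Glo after 10 min at room temperature.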
# Luciferase inh – inhibitors of firefly (Photinus pyralis) luciferase; Potency, µM (doses to about 115 µM), usual class: inhibitors; AID 1347043; P08659; purified P. pyralis luciferase, luminescence, biochemical; 76,000 tested, 2.5% active; further: nearly all actives have a fitted effect of over 65% in size
# Target sequence (P08659 whole entry, looked up): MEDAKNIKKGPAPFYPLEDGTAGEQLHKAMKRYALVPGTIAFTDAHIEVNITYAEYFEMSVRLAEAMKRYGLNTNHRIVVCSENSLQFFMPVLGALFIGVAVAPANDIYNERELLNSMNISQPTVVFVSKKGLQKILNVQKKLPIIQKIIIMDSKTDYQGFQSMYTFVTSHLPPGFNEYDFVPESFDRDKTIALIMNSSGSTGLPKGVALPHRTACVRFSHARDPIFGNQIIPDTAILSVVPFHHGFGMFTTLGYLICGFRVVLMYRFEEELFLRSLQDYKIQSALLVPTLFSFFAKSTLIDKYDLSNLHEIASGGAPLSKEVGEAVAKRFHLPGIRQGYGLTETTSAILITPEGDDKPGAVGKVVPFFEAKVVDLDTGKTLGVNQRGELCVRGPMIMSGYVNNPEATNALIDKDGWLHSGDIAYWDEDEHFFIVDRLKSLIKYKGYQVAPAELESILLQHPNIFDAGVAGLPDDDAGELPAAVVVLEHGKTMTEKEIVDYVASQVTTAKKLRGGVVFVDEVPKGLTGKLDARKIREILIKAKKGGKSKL
#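 Biochemical qHTS: compound (6-point titration) added to 10uM D-luciferin plus 10uM ATP in Tris acetate pH 7.5 buffer with Mg, Tween-20 and BSA, then purified enzyme at 10nM; light output imaged.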
# Starred values were filed as active, the others as inactive; i = inactive; ? = inconclusive; . = not tested or not shown; [ ] = another dose, or the depositor's remark. In the library only some 10% were active in any assay of this set; here they are far more common. Unless noted, the call rests on the fitted dose curve; in most records, active means well fitted curve in the direction sought with a large enough effect; inconclusive means small, poorly fitted or top-dose-only effect, or another doubt; inactive means no such curve, though single readings can be large; an effect the other way counts as inactive or inconclusive. On the % scale 0 is the no-effect control and ±100 the full control effect; potency means the concentration at half of the fitted maximal effect.
SMILES,NPR1 antag,GPT2 inhibitor,3T3 cytotox,HEK cytotox,Luciferase inh
Fc1ccc(-c2ncc3c(n2)C[C@@H]2CC[C@H]3N2)cc1,12%,i,i,i,i
Cc1ccc(-n2nccn2)c(C(=O)N2CCN(c3nc4cc(Cl)ccc4o3)CCC2C)c1 (stereo not drawn),.,i,.,.,.
CC(C)CN1Cc2ccccc2-n2ccnc2C12CCN(C(=O)c1cccc(F)c1)CC2,-18%,i,?,35µM*,i
COc1ccc(OC)c(S(=O)(=O)NC[C@H]2C[C@@H]3CCN2C[C@@H]3c2cc(-c3ccc(F)cc3)nn2C)c1,-20%,-2%,?,28µM*,i
COc1cncc(-c2cc3c(cc2OC)C2(CCN(C(C)=O)CC2)C(=O)N3)c1,0%[70.6 µM],3%[88.5 µM],32µM*,-15%[172 µM],i
N#Cc1ccc(C(=O)N2C[C@@H]3C[C@H](C2)c2c(-c4ccc(Cl)cc4)ccc(=O)n2C3)cc1,5%[70.6 µM],-2%[88.5 µM],-21%[174 µM],-20%[172 µM],i
CC[C@H]1CN2CC[C@H]1C[C@@H]2CNC(=O)Nc1ccc(C(C)(C)C)cc1,-3%[70.6 µM],0%[88.5 µM],?,71µM*,i
COc1cc2c(cc1CCc1ccccc1)N(C(=O)c1ccnn1C)CC21CCN(C(C)=O)CC1,2%,-1%,?,?,i
COc1ccc(CC(=O)N2CCN(Cc3ccccc3-c3cccnc3)CC2)cc1,.,i,?,?,.
CNC(=O)Oc1cccc2ccccc12,.,8.9µM*,.,.,.
COc1ccc(-c2cc([C@H]3CN4CC[C@H]3C[C@@H]4CNS(=O)(=O)c3cc(OC)ccc3OC)n(C)n2)cc1,-4%,-15%,-26%,-8%,i
O=C(COc1ccc(F)cc1)N1[C@H]2CC[C@@H]1c1cnc(-c3ccccc3)nc1C2,.,i,-33%,?,.
Cc1ccc(C(=O)NC[C@H]2C[C@@H]3CCN2C[C@@H]3c2cc(-c3ccc(F)cc3)nn2C)cc1,-27%[70.6 µM],4%[88.5 µM],25µM*,25µM*,i
CCCCCn1cc(C(=O)Oc2cccc3cccnc23)c2ccccc21,.,i,.,.,.
COCCOCC(=O)N1CCC2(CC1)c1nccn1-c1ccccc1CN2CC(C)C,-14%,i,i,-15%,i
COc1cc2c(cc1CCc1ccccc1)N(C(=O)C(C)C)CC21CCN(C(C)=O)CC1,4%[70.6 µM],?,-98%[138 µM],89µM*,i
COCC(=O)N1[C@H]2CC[C@@H]1c1cnc(-c3ccc(F)cc3)nc1C2,1%,i,-13%,?,i
Cn1nc(-c2ccc3ccccc3c2)cc1[C@H]1CN2CC[C@H]1C[C@@H]2CNS(=O)(=O)c1cccs1,-4%,-30%,20µM*,?,?
CCOC(=O)[C@H]1CN(C(=O)OCC(C)C)[C@]2(C)C(=O)N(CC3CC3)c3ccccc3[C@H]12,.,-8%[27.3 µM],?,?,.
Clc1ccc(N2CCN(CC3[C@H]4CNC[C@@H]34)CC2)nc1 (stereo partly drawn),-3%,0%,?,?,i
CN(C)Cc1ccccc1-c1ccc2n(c1=O)C[C@H]1C[C@@H]2CN(C(=O)C2CCCCC2)C1,3%[70.6 µM],i,-5%[174 µM],-3%[172 µM],i
CN(C)c1ccc(C(=O)NC[C@H]2C[C@@H]3CCN2C[C@@H]3CN2CCOCC2)cc1,1%[70.6 µM],i,i,2%[172 µM],i
COc1ccc(C(=O)NC[C@H]2C[C@@H]3CCN2C[C@@H]3c2cc(-c3ccc(F)cc3)nn2C)cc1,0%,2%,?,?,i
Cc1nc(-c2cccs2)cc([C@H]2CN3CC[C@H]2C[C@@H]3CNC(=O)c2ccc3c(c2)OCO3)n1,-7%,-1%,40µM*,?,i
COc1ccc(CNC[C@H]2C[C@@H]3CCN2C[C@@H]3c2cc(-c3cccs3)nn2C)cc1,1%[70.6 µM],-3%[88.5 µM],?,45µM*,i
SMILES,NPR1 antag,GPT2 inhibitor,3T3 cytotox,HEK cytotox,Luciferase inh
COc1ccc(CNC[C@H]2C[C@@H]3CCN2C[C@@H]3c2cc(-c3ccc(F)cc3)nn2C)cc1,1%[70.6 µM],-10%[88.5 µM],89µM*,45µM*,i
C[C@@H]1CCC/C=C/[C@H]2C[C@@H](O)C[C@@H]2[C@@H](O)/C=C/C(=O)O1,.,-6%,.,.,.
CN1CCN(C)c2cc(Nc3ccncc3)ncc2C1,4%[70.6 µM],2%[88.5 µM],?,-9%[230 µM],i
Cc1ncc2c(n1)C[C@@H]1CC[C@H]2N1,8%,i,-1%,-4%,i
CCn1ccc(C(=O)N2CCC3(CC2)c2nccn2-c2ccccc2CN3CC(C)C)n1,4%,2%,?,45µM*,i
CCOC(=O)[C@H]1CN(C(=O)OCC(C)C)[C@]2(C)C(=O)N(CCOC)c3ccccc3[C@H]12,.,2%[27.3 µM],?,-21%[57.5 µM],.
CCC(CC)c1cc([C@H]2CN3CC[C@H]2C[C@@H]3CNC(=O)COC)nc(-c2ccncc2)n1,3%,-3%,?,-14%,i
COc1cc2c(cc1OCc1ccccc1)N([S+](=O)([O-])c1cccc(C)c1)CC21CCN(C)CC1,-2%,-1%,22µM*,28µM*,i
COc1cc2c(cc1OCc1ccccc1)N(C(=O)COc1ccccc1C(N)=O)CC21CCN(C)CC1,4%,-3%,22µM*,40µM*,i
COc1ccccc1-c1cc([C@H]2CN3CC[C@H]2C[C@@H]3COC(=O)Nc2cccc(C(C)=O)c2)nc(C)n1,-11%,4%,?,89µM*,i
CCC(CC)c1cc([C@H]2CN3CC[C@H]2C[C@@H]3CNC2CCN(C)CC2)nc(-c2ccncc2)n1,-8%,i,18µM*,14µM*,i
COc1cc2c(cc1CCc1ccccc1)N(C(=O)C1CCC(C)CC1)CC21CCN(C(C)=O)CC1 (stereo not drawn),?,-18%,32µM*,40µM*,i
CC(C)CN1Cc2ccccc2-n2ccnc2C12CCN(C(=O)c1cccs1)CC2,-19%,i,?,45µM*,i
O=C(c1cccc(Cl)c1)N1CCC(C(=O)O)(c2ccccc2)CC1,.,i,-1%,i,.
O=C1N(C2CCCCC2)C[C@H]2CN(Cc3ccncc3)CCN12,1%[70.6 µM],-9%[88.5 µM],-18%[174 µM],-29%[172 µM],i
COc1cc2c(cc1OCc1ccccc1)NC(=O)C21CCN(c2ccnc(C)n2)CC1,?,4%[88.5 µM],?,28µM*,?
O=C(Nc1ccc2n(c1=O)C[C@H]1C[C@@H]2CN(C(=O)NC2CCCCC2)C1)c1ccco1,2%[70.6 µM],2%[88.5 µM],89µM*,-13%[172 µM],i
O=C(Nc1ccc2n(c1=O)C[C@H]1C[C@@H]2CN(C(=O)Nc2ccccc2)C1)c1ccncc1,3%[70.6 µM],-25%[88.5 µM],?,0%[172 µM],i
